The values below come from PubChem BioAssay (NCATS).

Inconclusive results are not listed. Activity calls are given as the source filed them. The call rests on the fitted dose curve; in most records, active means well fitted inhibition curve with a large enough effect; inconclusive means small, poorly fitted or top-dose-only effect; inactive means no such curve, though single readings can be large or run the other way. Where a SMILES comes first, the peptide text is derived from it. [ ]: non-standard residue; d: D form. Ala(indol-2-yl) = N[C@@H](Cc1cc2ccccc2[nH]1)C(=O)O; Aib = CC(C)(N)C(=O)O
On the % scale 0 is the no-effect control and ±100 the full control effect; potency means the concentration at half of the fitted maximal effect.

A short description of this test: Primary qHTS for inhibitors of nuclear receptor binding SET domain protein 2 (NSD2) in an RCH-ACV wild type WT cells (2C) (AID 1645877). Further: nearly all actives have a fitted effect of over 70% in size. The note with it: RCH-ACV (leukaemia line) NSD2 WT (2C) viability, CellTiter-Glo, 72 h; series mostly up to 44.9 µM; activity change, negative = cell killing: at the top concentration. In general terms: Quantitative high-throughput screening tests each substance at several concentrations.
Regarding `CC(=O)O[C@@H]1[C@@H](O)[C@H]2O[C@@H]3C=C(C)[C@@H](O)C[C@]3(CO)[C@]1(C)[C@]21CO1`, the Potency was 358 nM (active).

`COc1cc2c(c(OC)c1OC)-c1ccc(SC)c(=O)cc1[C@@H](NC(C)=O)CC2`: the Potency was 5.8 nM (active).

On to `CC(C)(NC(=O)[C@@H](N)Cc1ccc(O)cc1)C(=O)N[C@@H](Cc1cc2ccccc2[nH]1)C(=O)N[C@@H](Cc1ccccc1)C(=O)O` (H-Y[Aib][Ala(indol-2-yl)]F-OH), for which the activity change, negative = cell killing is -2.68% [at 9.23 µM] (inactive).

For `C=C1[C@@H](C)[C@H]2[C@H](Cc3ccccc3)NC(=O)[C@]23[C@H](OC(C)=O)/C=C/[C@](C)(O)C(=O)[C@@H](C)C/C=C/[C@H]3[C@@H]1O`, the Potency is 258 nM (active).

Regarding `C[C@@H]1C[C@@H](O)[C@]2(O)O[C@@H]3C[C@@]4(C=O)C(CC[C@@H]5C4CC[C@]4(C)[C@@](O)(C6=CC(=O)OC6)CC[C@]54O)C[C@H]3OC2O1` (stereo partly drawn), the Potency was 1120 nM (active).

As to `CC(=O)OC[C@]12C[C@H](OC(=O)CC(C)C)C(C)=C[C@H]1O[C@@H]1[C@H](O)[C@@H](OC(C)=O)[C@@]2(C)[C@@]12CO2`, the Potency is 10 nM (active).

Consider `CC[C@H](C)[C@H](NC(=O)[C@H]1CCCCN1C)C(=O)N(COC(=O)CC(C)C)[C@H](C[C@@H](OC(C)=O)c1nc(C(=O)N[C@@H](Cc2ccc(O)cc2)C[C@H](C)C(=O)O)cs1)C(C)C`, for which the Potency was 0.3 nM (active).

For the compound `CN[C@@H]1C[C@H]2O[C@@](C)([C@@H]1OC)n1c3ccccc3c3c4c(c5c6ccccc6n2c5c31)C(=O)NC4`, the Potency is 59 nM (active).

As for `CC1=C[C@H]2O[C@@H]3C[C@H]4OC(=O)/C=C/C=C/C(=O)OCC/C(C)=C/C(=O)OC[C@@]2(CC1)[C@]4(C)[C@]31CO1`, the Potency is 3.2 nM (active).

With `CC(=O)OC[C@]12C[C@H](OC(=O)CC(C)C)C(C)=C[C@H]1O[C@@H]1[C@H](O)[C@@H](O)[C@@]2(C)[C@]12CO2`, the Potency was 17.8 nM (active).

For the compound `CC(=O)OC[C@]12C[C@H](OC(=O)CC(C)C)C(C)=C[C@H]1O[C@@H]1[C@H](O)C[C@@]2(C)[C@]12CO2`, the Potency was 317 nM (active).

As to `COC1CC(O[C@H]2CC[C@]3(C)C4CC[C@]5(C)[C@@H](C6=CC(=O)OC6)[C@@H](OC(C)=O)C[C@]5(O)C4CC[C@@H]3C2)OC(C)C1O[C@@H]1O[C@H](CO)[C@@H](O)[C@H](O)[C@H]1O` (stereo partly drawn), the Potency was 483 nM (active).

In the case of `Cc1c(Cl)c(OCC(=O)N2CCN(C)CC2)nc2sc(C(=O)NC3CC3)c(N)c12`, the “activity change, negative = cell killing” value is -3.12% (inactive).

Turning to `CO[C@H]1[C@H](O)[C@H](O[C@H]2CC[C@]3(C=O)C4CC[C@]5(C)[C@H](C6=CC(=O)OC6)CC[C@]5(O)C4CC[C@@H]3C2)O[C@@H](C)[C@@H]1O` (stereo partly drawn), the Potency is 44.7 nM (active).

As for `C[C@H]1O[C@@H](O[C@H]2CC[C@]3(C=O)C4CC[C@]5(C)[C@@H](C6=CC(=O)OC6)CC[C@]5(O)[C@@H]4CC[C@]3(O)C2)C[C@@H](O)[C@@H]1O` (stereo partly drawn), the Potency was 31.7 nM (active).

Turning to `C[C@]12CC[C@H](O)C[C@H]1CC[C@@H]1[C@@H]2[C@H](O)C[C@]2(C)[C@@H](c3ccc(=O)oc3)CC[C@]12O`, the Potency was 45.9 nM (active).

With `C[C@H]1O[C@@H](O[C@H]2CC[C@]3(CO)C4CC[C@]5(C)[C@@H](C6=CC(=O)OC6)CC[C@]5(O)[C@@H]4CC[C@H]3C2)[C@H](O)[C@H](O)[C@@H]1O[C@@H]1O[C@H](CO)[C@@H](O)[C@H](O)[C@H]1O` (stereo partly drawn), the Potency is 1080 nM (active).

With `CC1=C[C@H]2O[C@@H]3[C@H](O)[C@@H](O)[C@](C)([C@@]2(CO)C[C@@H]1O)[C@]31CO1`, the Potency was 515 nM (active).

In the case of `C[C@H]1O[C@@H](n2cnc3c(N)ncnc32)C[C@@H]1O`, the “activity change, negative = cell killing” value was -5.08% (inactive).

`OCc1nnc2n1-c1ccc(Cl)cc1C(c1ccccc1Cl)=NC2`: the compound was classed as inactive.

For the compound `CO[C@@H]1C[C@H](O[C@H]2CC[C@@]3(C)C(CCC4C3CC[C@]3(C)[C@@H](C5=CC(=O)OC5)[C@@H](OC(C)=O)CC43O)C2)O[C@H](C)[C@@H]1O[C@H]1O[C@H](CO[C@@H]2O[C@H](CO)[C@@H](O)[C@H](O)[C@H]2O)[C@@H](O)[C@H](O)[C@H]1O` (stereo partly drawn), the Potency was 774 nM (active).

As to `CC1=CC2OC3[C@H](O)C[C@@](C)([C@]34CO4)[C@@]2(CO)[C@H](O)C1=O` (stereo partly drawn), the Potency is 1830 nM (active).

As to `C=C1[C@@H](C)[C@H]2[C@H](Cc3ccccc3)NC(=O)[C@]23OC(=O)/C=C/C(=O)CCC[C@@H](C)C/C=C/[C@H]3[C@@H]1O`, the Potency was 459 nM (active).
